# aGal spleen mod = alpha-galactosidase A (human) modulation; human spleen homogenate, 4MU-alpha-Gal fluorescence, 40 min; Potency, µM (top dose mostly 80 µM), without a hit: top-dose activity change, negative = inhibition, usual class: inhibitors; hit rate 0.008% among 240,000;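 further: potency means the concentration at half of the fitted maximal effect; 0% = enzyme with vehicle and -100% = no enzyme basal signal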
#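 Fluorogenic readout (Ex 365/Em 440 nm) of 4-methylumbelliferone released from 1 mM 4-MU-alpha-galactoside by spleen homogenate, 40 min at 37C, pH 5.0. Data normalized to no-enzyme and enzyme controls; Hill-equation AC50 from compound titrations.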
# GAA glycogen mod = GAA glycogen-cleavage inhibition or activation | AID 2100 | hit rate 0.38% among 300,000 | Potency, µM (series often up to 76.4 µM), inactives show at the top dose activity change, negative = inhibition, hits mostly inhibitors | recombinant GAA, glycogen substrate, Amplex Red glucose oxidase fluorescence | P10253;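 further: potency means the concentration at half of the fitted maximal effect; 0% = full enzyme reaction and -100% = no-enzyme basal signal; the screen sought inhibitors and activators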
#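 Natural-substrate format: glycogen cleavage by 4 nM human enzyme, glucose read by Amplex Red coupling (Ex 573, Em 610 nm). Normalized to enzyme and no-enzyme controls.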
# GAA inhib = inhibitors of human lysosomal alpha-glucosidase; P10253; purified human GAA, 4-MU-alpha-glucoside fluorescence; Potency, µM (titrated, usually from 76.9 µM), without a hit: top-dose activity change, negative = inhibition, hits mostly inhibitors; hit rate 0.005% among 200,000; AID 1466;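 further: potency means the concentration at half of the fitted maximal effect; plate controls were uninhibited enzyme wells for no effect and no-enzyme background for full effect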
#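 qHTS format, compound range up to 77 uM. Human lysosomal enzyme at 4 nM, 400 uM 4-MU glucoside substrate, pH 5.0, 20 min room temperature; fluorescence after alkaline stop gives activity normalized to controls.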
# N370S GC mod = inhibits or activates N370S mutant glucocerebrosidase. P04062. N370S GC spleen homogenate, 4MU-glucoside fluorescence. Potency, µM (doses to about 59.4 µM), inactives show top-dose activity change, negative = inhibition, most hits filed as inhibitors. hit rate 0.092% among 330,000. AID 2101;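 further: potency means the concentration at half of the fitted maximal effect; 0% = full enzyme activity and -100% = no enzyme basal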
# GLA inh pH 4.5 = alpha-galactosidase A (human) inhibition, pH 4.5; purified enzyme, 4-MU-alpha-Gal fluorescence, pH 4.5; activity change, negative = inhibition, % at 105 µM; 230,000 tested, under 10 active; AID 1467;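 further: 0% = full activity with enzyme and -100% = basal without enzyme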
# Target sequence (P06280 whole entry, looked up): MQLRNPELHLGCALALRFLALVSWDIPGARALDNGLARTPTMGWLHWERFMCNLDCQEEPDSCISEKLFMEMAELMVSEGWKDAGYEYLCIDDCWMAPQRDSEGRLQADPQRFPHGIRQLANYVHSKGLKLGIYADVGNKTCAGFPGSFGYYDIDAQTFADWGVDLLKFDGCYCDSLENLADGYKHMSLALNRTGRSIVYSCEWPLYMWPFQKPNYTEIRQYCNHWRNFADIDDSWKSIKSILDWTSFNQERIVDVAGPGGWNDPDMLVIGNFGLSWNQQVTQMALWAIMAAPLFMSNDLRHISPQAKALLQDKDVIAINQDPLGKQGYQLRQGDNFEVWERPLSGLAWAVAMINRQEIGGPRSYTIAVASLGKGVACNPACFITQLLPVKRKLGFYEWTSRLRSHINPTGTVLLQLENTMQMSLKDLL
# GAA spleen mod = inhibitors or activators of human alpha-glucosidase in spleen homogenate; P10253; hit rate 0.006% among 240,000; human spleen homogenate, 4-MU-alpha-glucoside fluorescence; Potency, µM (highest dose often 79.9 µM), inactives show at the top dose activity change, negative = inhibition, most hits filed as inhibitors;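 further: potency means the concentration at half of the fitted maximal effect; 0% = enzyme with vehicle and -100% = no enzyme basal signal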
#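 Human spleen homogenate (1 ug) incubated with compounds and 1 mM 4-methylumbelliferyl-alpha-D-glucopyranoside in pH 5.0 citrate/phosphate buffer, 37 C, 40 min. Stopped at pH 10; 4-MU fluorescence (Ex 365/Em 440 nm); AC50 by Hill fit.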
# The depositor's hits bear a star; ? = inconclusive; nt = no result shown; [ ] = remark or other dose. A selection: hits, their analogues and other compounds. The true share with any hit is near 0.41%. The call rests on the fitted dose curve; in most records, active means well fitted curve in the direction sought with a large enough effect; inconclusive means small, poorly fitted or top-dose-only effect, or another doubt; inactive means no such curve, though single readings can be large; an effect the other way counts as inactive or inconclusive.
SMILES,aGal spleen mod,GAA glycogen mod,GAA inhib,N370S GC mod,GLA inh pH 4.5,GAA spleen mod
CC#CC[N+](C)(C)CCCCCCCCCC,8.7%,17.2%,nt,15.8µM*,-5.7,-5.7%
COc1cccc(N2C(=O)CC(N3CCc4ccccc43)C2=O)c1 (stereo not drawn),11.1%,39.5µM*,-0.5%,9.9%,0.5,-6.5%
Cc1ccc(S(=O)(=O)NNc2ccccc2)cc1,2.5%,?,3.5%,nt,1.3,-5.3%
Nc1[nH]ncc1-c1ccc(Cl)cc1,14.9%,-18.4%,-8.3%,-2.1%,0.6,nt
Nc1c(-c2nc(-c3cccs3)no2)nnn1-c1ccccc1Cl,nt,-6.3%[76.3 µM],nt,nt,nt,nt
COc1ccc(NCc2ccc([N+](=O)[O-])s2)c(OC)c1,-3.7%,9.92µM*,-5.3%,-12.3%,-0.1,3.3%
CCCOc1cccc(-c2nn(-c3ccccc3)cc2/C=C(\C#N)C(=O)NCCCn2ccnc2)c1,8.0%,-11.0%,-8.5%,-23.9%,-12.7,-16.5%
CCN(C(=O)CN1CCN(c2ccc(O)cc2)CC1)c1c(N)n(Cc2ccccc2)c(=O)[nH]c1=O,6.3%,17.8µM*,-1.2%,2.7%,8.4,3.1%
CCCCC[C@]12Cc3ccccc3C(O1)c1c(cc(C)oc1=O)O2,nt,15.7%[15.3 µM],nt,-5.4%[12.8 µM],nt,nt
O=C1NC(=O)C(Cc2ccc(OCCN3COc4ccccc4C3=O)cc2)S1 (stereo not drawn),3.6%,nt,nt,8.2%,nt,-4.3%
CCOC(=O)c1c(/N=C/c2ccc(C)cc2O)sc2c1CCC2,1.8%,14.1µM*,2.3%,-6.0%,-4.0,-0.4%
CCOC(=O)c1sc(-c2ccc(Br)cc2)cc1N,3.4%,-6.8%,7.8%,2.2%[12.8 µM],-5.0,-2.7%
COc1ccccc1N1C(=O)CC(N(O)c2ccccc2)C1=O (stereo not drawn),-2.1%,?,1.0%,-1.7%,-1.0,-0.5%
COC(=O)c1cc(NCc2ccc3c(c2)OCO3)ccc1N1CCOCC1,3.7%,?,-7.5%,0.9%,-1.8,-5.0%
Oc1ccc(NC(=S)Nc2ccc(F)cc2)cc1,nt,11.2µM*,nt,-17.7%,nt,nt
C#CCOCCOCCOCCNc1nc(N2CCN(C(=O)[C@H](C)n3cc(CCCN=C(N)N)nn3)CC2)nc(N2CCN(C(=O)[C@H](CCCCN)n3cc(CCCC)nn3)CC2)n1,-0.4%,3.4%,-1.5%,0.7%,1.1,-8.0%
COc1cc(/C=N/Nc2ccccn2)ccc1O,0.4%,25.1µM*,nt,-13.8%,-4.8,-3.8%
COc1ccc(CNc2ccnc(-c3ccccc3Cl)n2)c(OC)c1,?,nt,nt,4.47µM*,nt,-9.6%
Oc1ccc(-c2csc(-c3cccnc3)n2)cc1O,1.5%,7.08µM*,nt,-20.2%,5.6,6.9%
O=c1c(O)c(-c2cc(O)c(O)c(O)c2)oc2cc(O)ccc12,-20.6%,nt,nt,-8.9%,nt,-10.2%
CC(C)N=c1scc(-c2ccco2)n1/N=C/c1ccc(O)c(O)c1,-9.1%,7.08µM*,-12.8%,-14.3%,-6.4,-2.1%
C#C[C@]1(O)CC[C@H]2[C@H]3CCc4cc(O)ccc4[C@@H]3CC[C@@]21C,-1.0%,nt,nt,-9.0%,nt,0.9%
C#CCOCCOCCOCCNc1nc(N2CCN(C(=O)CCCCCCCCCCNC(=O)[C@H](CO)n3cc(CCCCCN)nn3)CC2)nc(N2CCN(C(=O)CCCCCCCCCCNC(=O)[C@H](CCCN=C(N)N)n3cc(C[C@@H](C)CC)nn3)CC2)n1,nt,nt,nt,12.6µM*,nt,nt
CCOC(=O)c1ccc(Nc2nc(C)cc(C)n2)cc1,nt,-7.2%,nt,0.5%,nt,nt
C#CCOCCOCCOCCNc1nc(N2CCN(C(=O)CCCCCCCCCCNC(=O)[C@H](CCCCN)n3cc(C[C@@H](C)CC)nn3)CC2)nc(N2CCN(C(=O)CCCCCCCCCCNC(=O)[C@H](CCCN=C(N)N)n3cc(C[C@@H](C)CC)nn3)CC2)n1,nt,nt,nt,6.31µM*,nt,nt
SMILES,aGal spleen mod,GAA glycogen mod,GAA inhib,N370S GC mod,GLA inh pH 4.5,GAA spleen mod
O=C(N/N=C/c1ccc(O)c(O)c1)c1ccc(CSc2cccc3cccnc23)cc1,-1.7%,14.1µM*,-7.7%,-4.7%,-2.0,-4.8%
Cc1ccc(Nc2nc(=O)c3cccnc3s2)cc1,6.1%,-6.8%,1.6%,0.3%,2.8,3.5%
Cc1ccccc1NC(=O)CC1SC(=O)N(c2ccccc2)C1=O (stereo not drawn),-7.9%,24.9µM*,-10.4%,-1.0%,-2.6,-7.1%
C#CCOCCOCCOCCNc1nc(N2CCN(C(=O)CCCCCCCCCCNC(=O)[C@H](CCCCN)n3cc(C)nn3)CC2)nc(N2CCN(C(=O)CCCCCCCCCCNC(=O)[C@H](CCCN=C(N)N)n3cc(C[C@@H](C)CC)nn3)CC2)n1,nt,nt,nt,7.94µM*,nt,nt
Cc1ccc(S(=O)(=O)Nc2cccc3ccc(C)nc23)cc1,-3.1%,nt,nt,-3.0%,nt,-0.7%
Cc1nnsc1C(=O)NNS(=O)(=O)c1ccccc1,6.3%,28µM*,0.7%,-8.7%,13.0,-0.2%
O=C(c1ccc2ccccc2c1)N1CCN(c2ccc(O)cc2)CC1,6.4%,17.6µM*,4.9%,-19.1%,-22.6,-0.7%
COc1cc(/C=N/NC(=O)NC2CCCCC2)ccc1O,-2.8%,25.1µM*,nt,?,-9.9,2.4%
O=C(NNc1nc2ccccc2nc1C(F)(F)F)c1ccccc1,-7.6%,11.2µM*,-4.2%,-5.7%,-2.1,-17.5%
OC[C@H]1OC(O)[C@@H](O)[C@@H](O)[C@H]1O (stereo partly drawn),7.1%,nt,nt,-6.5%,nt,11.0%
CN(C)/[N+]([O-])=N/Oc1cc(O/[N+]([O-])=N/N2CCCC2CO)c([N+](=O)[O-])cc1[N+](=O)[O-] (stereo not drawn),1.3%,nt,nt,-3.8%,nt,-9.0%
O=C(CSc1ccc2ccccc2c1)N1CCN(c2ccc(O)cc2)CC1,-1.4%,15.8µM*,nt,-21.9%,-0.4,-2.9%
